Results from PubChem BioAssay (Tox21).
Several values for one entry are separate records, joined by “and”; a condition that tells them apart may be missing. Equal values may be shown once. Records with an inconclusive call do not appear. Where a call stands in place of a potency, no number is given. More than one record can exist for a structure, and the calls need not agree. Activity calls are given as the source filed them. Unless noted, calls follow the shape of the dose curve; as a rule, active = well fitted curve in the direction sought with a large enough effect in the repeat runs; inconclusive = weak or mixed curves; inactive = no such curve, though single readings can be large; an effect the other way counts as inactive or inconclusive.

Columns and labels:
[1] = qHTS assay to identify small molecule antagonists of the constitutive androstane receptor (CAR) signaling pathway - cell viability counter screen (AID 1224837); also: nearly all actives have a fitted effect of over 45% in size
Procedure, shortened: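 HepG2-CYP2B6-hCAR cells, 2500/well, 4 hr pre-incubation; compound titration, 15 conc.; CITCO 50 nM final; 23 hr, 37 C/5% CO2; CellTiter-Fluor, fluorescence intensity.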

[2] = qHTS assay to identify small molecule antagonists of the estrogen related receptor signaling pathway with the pleiotropic PPARgamma coactivator (PGC) from Tox21 10K library - cell viability counter screen (AID 1224840; active = well fitted cell-killing curve with a large enough effect in the repeat runs, not every such curve was filed as active; also: nearly all actives have a fitted effect of over 40% in size)
Procedure, shortened: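 PGC/ERR cells, 2,000/well; 6 h pre-incubation 37 C/5% CO2; cpd in DMSO via pin tool; 17.5 h 37 C; CellTiter-Fluor, 30 min; fluorescence.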

[3] = qHTS assay to identify small molecule antagonists of the estrogen related receptor signaling pathway with the pleiotropic PPARgamma coactivator (PGC) from Tox21 10K library (AID 1224841; call rule not given here; also: actives are mostly falling curves and most rising ones were filed inactive; nearly all actives have a fitted effect of over 50% in size)
Procedure, shortened: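 PGC/ERR cell line, 2,000 cells/well; 6 h pre-incubation 37 C/5% CO2; compounds (DMSO) pinned in; 18 h, 37 C; One-Glo, 30 min RT; luminescence.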

[4] = qHTS assay to identify small molecule agonists of the hypoxia (HIF-1) signaling pathway - cell viability counter screen (AID 1224844; calls by dose curve; also: nearly all actives have a fitted effect of over 50% in size)
Procedure, shortened: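 ME-180 HRE-bla cells, 2,000/well, 0.5% dialyzed FBS; 5 hr settle, 17 hr compound at 37C/5% CO2; CCF4-AM reporter read first, then CellTiter-Glo luminescence after 30 min RT.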

[5] = qHTS assay to identify small molecule agonists of H2AX (AID 1224845; active = well fitted activation curve with a large enough effect in the signal ratio in the repeat runs, not every such curve was filed as active; the % refers to the signal ratio)
Procedure, shortened: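 Phospho-H2AX Ser139 measured by HTRF (ex 320 nm; em 665 and 620 nm) after 24 hr antibody incubation. Compounds, 15 concentrations, 0.76% DMSO, were applied to CHO-K1 cells for 3hr at 37C before lysis.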

[6] = target: Thyrotropin receptor (Homo sapiens) (UniProt P16473); test: qHTS assay to identify small molecule agonists of the thyroid stimulating hormone receptor (TSHR) signaling pathway (AID 1224843; calls by dose curve; also: nearly all actives have a fitted effect of over 45% in size)
Procedure, shortened: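 Screening of the Tox21 10K collection used HEK293 cells engineered with TSHR at 800 cells per well. After a 30-min room-temperature compound exposure, HTRF cAMP reagents were added and fluorescence recorded 1 h later.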

[7] = target: Nuclear receptor subfamily 1 group I member 3 (Homo sapiens) (UniProt Q14994); test: qHTS assay to identify small molecule agonists of the constitutive androstane receptor (CAR) signaling pathway (AID 1224839); also: nearly all actives have a fitted effect of over 15% in size;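 as to activation: HepG2 cells stably carrying human CAR and a CYP2B6 luciferase reporter; series mostly up to about 92 µM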
Procedure, shortened: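 Luminescent ONE-Glo read-out after 24 hr, 37 C exposure of double-stable HepG2-CYP2B6-hCAR reporter cells to a 15-point compound series, in the presence of 0.75 uM PK11195 (final).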

[8] = qHTS assay to identify small molecule agonists of the estrogen related receptor signaling pathway with the pleiotropic PPARgamma coactivator (PGC) from Tox21 10K library (AID 1224842); also: nearly all actives have a fitted effect of over 15% in size
Procedure, shortened: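 Luminescence from One-Glo (30 min, room temperature) measured after PGC/ERR cells had 18 h at 37 C with pinned compound (23 nL in DMSO). Cells had been seeded at 2,000 per well and pre-incubated 6 h.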

[9] = target: Nuclear receptor subfamily 1 group I member 3 (Homo sapiens) (UniProt Q14994); test: qHTS assay to identify small molecule antagonists of the constitutive androstane receptor (CAR) signaling pathway (AID 1224838);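 also: HepG2 cells stably expressing hCAR with CYP2B6 luciferase reporter stimulated by CITCO; nearly all actives have a fitted effect of over 40% in size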
Procedure, shortened: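 HepG2-CYP2B6-hCAR cells; 4 h pre-incubation; cpd (15 conc) + CITCO 50 nM final; 24 h, 37 C/5% CO2; ONE-Glo, luminescence.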
Potency is read from the fitted curve at half-maximal effect.

Nuclear receptor subfamily 1 group I member 3 (Homo sapiens), sequence (Q14994 whole entry, looked up): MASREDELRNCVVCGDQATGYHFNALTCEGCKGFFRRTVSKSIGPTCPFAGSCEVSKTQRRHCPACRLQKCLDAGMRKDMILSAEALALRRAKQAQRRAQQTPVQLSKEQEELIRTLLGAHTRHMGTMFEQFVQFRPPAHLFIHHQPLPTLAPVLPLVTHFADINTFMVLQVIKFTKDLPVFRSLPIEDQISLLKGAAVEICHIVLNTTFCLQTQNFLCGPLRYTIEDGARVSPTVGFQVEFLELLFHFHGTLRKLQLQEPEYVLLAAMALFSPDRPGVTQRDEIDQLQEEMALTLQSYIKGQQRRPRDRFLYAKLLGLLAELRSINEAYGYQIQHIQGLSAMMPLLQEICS
Thyrotropin receptor (Homo sapiens), sequence (P16473 whole entry, looked up): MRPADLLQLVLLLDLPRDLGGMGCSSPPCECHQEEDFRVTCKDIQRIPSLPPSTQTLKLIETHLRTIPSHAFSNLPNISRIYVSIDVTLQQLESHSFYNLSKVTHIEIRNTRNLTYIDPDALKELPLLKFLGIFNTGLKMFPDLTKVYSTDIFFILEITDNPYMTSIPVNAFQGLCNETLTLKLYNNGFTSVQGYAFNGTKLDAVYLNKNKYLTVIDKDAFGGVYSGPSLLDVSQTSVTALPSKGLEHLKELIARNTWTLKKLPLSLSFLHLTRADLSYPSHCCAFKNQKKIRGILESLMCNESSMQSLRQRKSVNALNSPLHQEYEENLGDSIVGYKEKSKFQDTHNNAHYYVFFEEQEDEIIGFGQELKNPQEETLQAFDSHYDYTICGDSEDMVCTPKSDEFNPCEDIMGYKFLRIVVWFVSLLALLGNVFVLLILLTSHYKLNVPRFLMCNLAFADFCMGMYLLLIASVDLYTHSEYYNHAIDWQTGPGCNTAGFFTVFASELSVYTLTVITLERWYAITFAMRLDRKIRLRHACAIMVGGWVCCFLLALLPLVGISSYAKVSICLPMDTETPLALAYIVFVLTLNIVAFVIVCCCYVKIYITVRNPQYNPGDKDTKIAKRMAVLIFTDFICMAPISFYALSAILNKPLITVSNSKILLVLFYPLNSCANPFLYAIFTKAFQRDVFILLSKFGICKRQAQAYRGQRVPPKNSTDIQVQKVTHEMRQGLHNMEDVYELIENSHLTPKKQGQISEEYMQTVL

CC(C)N=C(N)/N=C(\N)Nc1ccc(Cl)cc1
Potency [1]: inactive
Potency [2]: inactive
Potency [3]: inactive
Potency [4]: inactive
Potency [5]: inactive

O=Cc1ccc(F)cc1
Potency [1]: inactive
Potency [2]: inactive
Potency [6]: inactive
Potency [4]: inactive
Potency [5]: inactive

CCCCCCCCCCOCC(O)CN (stereo unspecified)
Potency [1]: 29.8 µM (active)
Potency [7]: inactive
Potency [8]: inactive
Potency [6]: 21.1 µM (active)
Potency [4]: inactive

O=C(Nc1ccc(Cl)c(Cl)c1)c1cc(Cl)cc(Cl)c1O
Potency [1]: 7.7 µM (active)
Potency [2]: 4.33 µM (active)
Potency [8]: inactive
Potency [4]: 19.5 µM (active)

CC(=O)O[C@@H]1C[C@@H]2CC[C@@]1(C)C2(C)C
Potency [1]: inactive
Potency [7]: inactive
Potency [2]: inactive
Potency [6]: inactive
Potency [5]: inactive

CC[N+](CC)(CC)Cc1ccccc1
Potency [1]: inactive
Potency [9]: inactive
Potency [7]: inactive
Potency [2]: inactive
Potency [5]: inactive

Clc1ccc(C(c2ccccc2Cl)C(Cl)Cl)cc1 (stereo unspecified)
Potency [1]: inactive
Potency [7]: 13.7 µM (active) and 11.9 µM (active)
Potency [2]: inactive
Potency [6]: 12.2 µM (active) and 5.31 µM (active)
Potency [5]: 113 µM (active)

CC(=O)c1ccccc1N
Potency [1]: inactive
Potency [7]: inactive
Potency [2]: inactive
Potency [6]: inactive
Potency [4]: inactive
Potency [5]: inactive

COc1ccc(-n2nc(CCC(=O)N(C)O)cc2-c2ccc(Cl)cc2)cc1
Potency [1]: inactive
Potency [6]: inactive
Potency [4]: 19 µM (active)

CCN(CC)CCCN(c1ccccc1)C1Cc2ccccc2C1
Potency [1]: inactive
Potency [7]: inactive
Potency [2]: inactive
Potency [6]: inactive
Potency [4]: 23.9 µM (active)
Potency [5]: inactive

O=C1NC2CCCCN2C12CCN(CCCN1c3ccccc3CCc3ccc(Cl)cc31)CC2 (stereo unspecified)
Potency [7]: inactive
Potency [3]: 10.6 µM (active)
Potency [8]: inactive

O=C(Nc1ccc(Cl)cc1)Nc1ccc(Cl)c(C(F)(F)F)c1
Potency [9]: 16.8 µM (active)
Potency [7]: inactive
Potency [3]: 5.31 µM (active)
Potency [8]: inactive
Potency [6]: inactive
Potency [4]: 26.8 µM (active)

C=CC(=O)OCC(O)COc1ccccc1 (stereo unspecified)
Potency [7]: inactive

Nc1ccc2cc3ccc(N)cc3nc2c1
Potency [4]: 24.5 µM (active) and inactive

Cc1cc2c(C(C)C)c(O)c(O)c(C=O)c2c(O)c1-c1c(C)cc2c(C(C)C)c(O)c(O)c(C=O)c2c1O
Potency [7]: inactive
Potency [2]: 26.6 µM (active)
Potency [3]: 11.9 µM (active)
Potency [6]: inactive

COC(=O)[C@]1(C)CCC[C@@]2(C)[C@H]1CC=C1C=C(C(C)C)CC[C@@H]12
Potency [9]: inactive
Potency [7]: inactive
Potency [2]: inactive
Potency [3]: inactive
Potency [8]: inactive
Potency [6]: inactive

COC(=O)CC(C)CCC=C(C)C (stereo unspecified)
Potency [2]: inactive
Potency [8]: inactive
Potency [4]: inactive

COc1cc(C=C2CCC/C(=C\c3ccc(O)c(OC)c3)C2=O)ccc1O
Potency [7]: inactive
Potency [3]: 11.9 µM (active)
Potency [8]: inactive
Potency [6]: inactive
Potency [4]: 15.1 µM (active)

CCCCCCOc1ccc(O)cc1
Potency [9]: inactive
Potency [7]: 27.3 µM (active)
Potency [2]: inactive
Potency [3]: inactive
Potency [8]: 13.7 µM (active)
Potency [6]: inactive
Potency [4]: 54.9 µM (active)
Potency [5]: 11.3 µM (active)

CN(C)c1ccc(N=NS(=O)(=O)O)cc1
Potency [7]: 25.7 µM (active)
Potency [6]: inactive

CN(C)c1ccc(N=Nc2ccccc2C(=O)O)cc1
Potency [7]: 10.9 µM (active)
Potency [2]: 27.3 µM (active)

O=C(c1ccccc1)c1cc(Cl)ccc1O
Potency [2]: inactive
Potency [3]: inactive
Potency [4]: inactive

C/C=C/C(=O)Oc1c(CCCCCC(C)C)cc([N+](=O)[O-])cc1[N+](=O)[O-]
Potency [9]: 30.6 µM (active)
Potency [7]: inactive
Potency [2]: 27.3 µM (active)
Potency [3]: 6.86 µM (active)
Potency [8]: inactive
Potency [6]: inactive

CC(NCCC(c1ccccc1)c1ccccc1)c1ccccc1 (stereo unspecified)
Potency [7]: inactive
Potency [4]: inactive

Nc1cc(Cl)c([N+](=O)[O-])cc1O
Potency [9]: inactive
Potency [3]: inactive
Potency [8]: inactive
Potency [6]: inactive

CNC(=O)c1cc(Oc2ccc(NC(=O)Nc3ccc(Cl)c(C(F)(F)F)c3)cc2)ccn1
Potency [8]: inactive
Potency [6]: inactive
Potency [4]: inactive

NC1(c2ccc(-c3nc4ccn5c(=O)[nH]nc5c4cc3-c3ccccc3)cc2)CCC1
Potency [9]: 11.9 µM (active)
Potency [7]: inactive
Potency [2]: 15 µM (active)
Potency [3]: 3.35 µM (active)
Potency [8]: inactive
Potency [6]: inactive

C[C@H]1O[C@@H](O[C@H]2[C@@H](O)C[C@H](O[C@H]3[C@@H](O)C[C@H](O[C@H]4CC[C@@]5(C)[C@H](CC[C@@H]6[C@@H]5C[C@@H](O)[C@]5(C)[C@@H](C7=CC(=O)OC7)CC[C@]65O)C4)O[C@@H]3C)O[C@@H]2C)C[C@H](O)[C@@H]1O
Potency [3]: 154 nM (active) and 107 nM (active)
Potency [8]: inactive
Potency [4]: 123 nM (active) and 153 nM (active)
Potency [5]: inactive

C[n+]1c2cc(N)ccc2cc2ccc(N)cc21 (tested in a mixture with another compound)
Potency [4]: inactive

COc1ccc2sc(C(=O)Nc3nnn[nH]3)c(OC(C)C)c2c1
Potency [9]: 27.2 µM (active)
Potency [7]: inactive
Potency [3]: 24.2 µM (active)
Potency [6]: inactive
Potency [4]: 24.5 µM (active)
Potency [5]: inactive

Cc1c(C)n(Cc2ccccc2)c2ccc(C(=O)OCCN(C)C)cc12
Potency [9]: inactive
Potency [7]: 11.9 µM (active)
Potency [2]: inactive
Potency [3]: inactive
Potency [8]: 29.8 µM (active)
Potency [6]: inactive
Potency [4]: inactive

Cc1oc(-c2ccccc2)nc1CCOc1ccc(C[C@H](Nc2ccccc2C(=O)c2ccccc2)C(=O)O)cc1
Potency [8]: inactive
Potency [6]: inactive

CCNc1nc(NC(C)CC)nc(OC)n1 (stereo unspecified)
Potency [9]: inactive
Potency [7]: inactive
Potency [2]: inactive
Potency [3]: inactive
Potency [6]: inactive
Potency [4]: inactive
Potency [5]: inactive

CC(C)(c1cc(Br)c(OCCO)c(Br)c1)c1cc(Br)c(OCCO)c(Br)c1
Potency [2]: 42.3 µM (active)
Potency [3]: 16.8 µM (active)
Potency [8]: inactive
Potency [4]: 42.7 µM (active)

CC(C)c1cccc(C(C)C)c1N1C(=O)c2ccc(O)cc2C1=O
Potency [2]: inactive
Potency [6]: inactive
Potency [4]: inactive

CC=O
Potency [9]: 36 µM (active)
Potency [7]: inactive
Potency [2]: 25.5 µM (active)
Potency [4]: 40.7 µM (active)

COc1ccccc1OCCNCC(O)COc1cccc2[nH]c3ccccc3c12 (stereo unspecified)
Potency [9]: inactive
Potency [7]: inactive
Potency [3]: 13.3 µM (active)
Potency [8]: inactive

CN(C)CCOC(c1ccccc1)c1ccccc1 (tested in a mixture with another compound)
Potency [2]: inactive

Clc1ccc(C(Cn2ccnc2)OCc2ccsc2Cl)c(Cl)c1 (stereo unspecified)
Potency [9]: inactive
Potency [7]: 23.7 µM (active)
Potency [3]: 18.8 µM (active)
Potency [8]: inactive
Potency [4]: inactive

CC(C(O)c1ccccc1)N(C)CCOC(c1ccccc1)c1ccccc1 (stereo unspecified)
Potency [7]: inactive
Potency [8]: inactive
Potency [6]: inactive
Potency [4]: inactive

CCN(CC)CCOc1ccc(C(O)(Cc2ccc(Cl)cc2)c2ccc(C)cc2)cc1 (stereo unspecified)
Potency [8]: inactive
Potency [6]: inactive
Potency [5]: 49.2 µM (active)

CCN=c1cc2oc3cc(NCC)c(C)cc3c(-c3ccccc3C(=O)OCC)c-2cc1C
Potency [9]: 54.3 µM (active) and 54.5 µM (active)
Potency [7]: inactive
Potency [2]: inactive
Potency [4]: 38.9 µM (active)

CCCCOc1ccc(C(=O)CCN2CCCCC2)cc1
Potency [9]: inactive
Potency [7]: inactive
Potency [2]: inactive
Potency [6]: inactive
Potency [4]: inactive

Cc1cc(Nc2ccc(O)cc2)ccc1N
Potency [9]: inactive
Potency [7]: inactive
Potency [2]: 24.2 µM (active)
Potency [3]: 15.3 µM (active)
Potency [8]: inactive
Potency [4]: 24.4 µM (active)

CCCOc1sc(C(=O)N2CCC(c3cc(CN)ccc3F)CC2)c(C)c1Br
Potency [7]: inactive
Potency [2]: 56 µM (active)
Potency [8]: inactive
Potency [4]: 28.3 µM (active)

CN(C)CCCN1c2ccccc2Sc2ccc(C(F)(F)F)cc21
Potency [7]: inactive
Potency [6]: inactive
Potency [4]: inactive
